Source: PubChem BioAssay

Experiment: small-molecule microarray binders of probe aXIP, primary screen, biochemical, NeuroSMM set, 635/667 nm fluorescence (AID 1119);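 note: probe is the protein aXip251-270 applied at 1 µg/mL to compound-printed slides; binding of probe to printed compounds measured as 667 nm fluorescence plus signal to noise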
Settings: higher = more signal, called active from +8 up or from −8 down

Composite Z-score, inactive:
CON=C(C)CCN1CCCCc2nc(C)c(C)cc21 0.414
CCOC(=O)[C@H](Cc1ccccc1)NC(=O)CCC1CC(OC(=O)NCc2cccc3ccccc23)CC2(CCCC(COC(=O)NCC3CCCCC3)O2)O1 (some centres undefined) 0.878
CO[C@H]1COC(=O)CCC[C@H](C)[C@@H](OC)COC(=O)CC=C[C@@H]1C 0.168
C[C@H]1C=CCC(=O)OC[C@H](C)C(=O)N2CCC[C@H]2C(=O)OC1 0.472
CC(=O)OC[C@H]1O[C@H](CCON=C(C)C)C=C[C@@H]1OC(C)=O -0.0706
CC(C)[C@@H](OCc1ccccc1)[C@H](C)C=NO[C@@H](C)c1cn([C@H](CO)Cc2ccccc2)nn1 -0.0527
O=C1C2=CC[C@H]3C(=O)N(C4CCCCC4)C(=O)[C@H]3[C@H]2[C@H](O)[C@@H]2O[C@H]12 -0.631
CC(C)(C)N1C(=O)[C@H]2[C@H]3[C@H](O)[C@H](O)CC(=NNC(=O)OCc4ccccc4)[C@H]3CC[C@H]2C1=O 0.175
CC(C)(C)N1C(=O)[C@H]2[C@H]3[C@H](O)[C@H](O)CC(=NNC(=O)OCc4ccccc4)[C@@H]3CC[C@H]2C1=O -0.151
O=C1C2=CC[C@H]3C(=O)N(C[C@@H]4CCCO4)C(=O)[C@H]3[C@H]2[C@H](O)[C@@H]2O[C@H]12 -0.275
CO[C@@H]1C=CCC(=O)N[C@@H](C)C(=O)OC[C@@H](NS(=O)(=O)c2ccc(C)cc2)[C@H](C)C=CCC(=O)OC[C@H]1C 0.51
C[C@@H]1CC[C@@H](C(=O)O)N[C@H]1c1cccc(N2CCOCC2)c1 0.227
CO[C@@H]1COC(=O)[C@@H]2CCCN2C(=O)[C@@H](C)COC(=O)CCC[C@H]1C 0.305
O=C1[C@H]2[C@H]3[C@H](O)[C@H](O)CC(=NOC[C@@H](O)COCc4ccco4)[C@@H]3CC[C@H]2C(=O)N1C1CCCCC1 -0.415
CC(CCC(=O)OC[C@H]1O[C@H](C#Cc2ccccc2)C=C[C@@H]1Oc1ccc(C)cc1)=NO[C@H](C)c1cn([C@@H]2COC[C@H]2O)nn1 -0.166
C[C@H]1CC[C@H]2C(=O)N[C@H](Cc3ccccc3)C(=O)N2[C@@H]1c1ccccc1 0.418
CC(=O)OC[C@H]1O[C@H](CC=NO[C@H](C)c2cn([C@@H]3COC[C@H]3O)nn2)C=C[C@@H]1OC(C)=O 0.195
O=C1CCCC=C1C(O)COCc1ccccc1 (centres undefined) 0.16
COc1ccc(COC(=O)NN=C2C[C@@H](O)[C@@H](O)[C@@H]3[C@@H]4C(=O)N(C5CCCCC5)C(=O)[C@@H]4CC[C@@H]23)cc1 -0.218
COC(=O)CC=C[C@@H](C)[C@@H](C=NOC[C@@H](O)COCc1ccco1)OC -2
O=C1[C@H]2[C@H]3[C@H](O)[C@H](O)CC(=NO[C@@H]4O[C@H](CO)[C@@H](O)[C@H](O)[C@H]4O)[C@@H]3CC[C@H]2C(=O)N1C[C@@H]1CCCO1 -0.258
O=C1[C@H]2[C@H]3[C@H](O)[C@H](O)CC(=NOC[C@@H](O)COCc4ccco4)[C@@H]3CC[C@H]2C(=O)N1Cc1ccccc1 -0.0662
CCOC(=O)[C@H](Cc1ccccc1)NC(=O)CCC1CC(OC(=O)NCCc2ccc(F)cc2)CC2(CCCC(COC(=O)NCc3cccc(C(F)(F)F)c3)O2)O1 (some centres undefined) 1.43
O=C1C=C[C@@H](O)[C@@H]2[C@@H]3C(=O)N(C4CCCCC4)C(=O)[C@@H]3CC[C@@H]12 -0.388
CCN1C(=O)[C@H]2[C@@H]3C(=CC[C@H]2C1=O)C(=O)[C@H]1O[C@H]1[C@H]3O -0.192
CCOC(=O)[C@H](Cc1ccccc1)NC(=O)CCC1CC(OC(=O)NCc2ccc3c(c2)OCO3)CC2(CCCC(COC(=O)NCCOc3ccccc3)O2)O1 (some centres undefined) -0.344
CCN1C(=O)[C@H]2[C@H]3[C@H](O)[C@H](O)CC(=NO[C@H](C)c4cn([C@H](CO)Cc5ccccc5)nn4)[C@@H]3CC[C@H]2C1=O 0.444
COC(OC)[C@@H](C)[C@H](OC)[C@@H](C)[C@H](OC)c1ccccc1 0.273
CO[C@@H]1COC(=O)[C@H](CCSC)NC(=O)CC=C[C@@H](C)COC(=O)[C@@H]2CCCN2C(=O)CC=C[C@H]1C 0.605
